Test [1] concerns Aerobactin synthetase IucA (Klebsiella pneumoniae). Briefly: inhibition of K. pneumoniae IucA enzyme – biochemical, Tocris library, absorbance (AID 1345561).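 Note: 100% = enzyme without compound and 0% = no enzyme.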 As to conditions: purified IucA enzyme assay, absorbance (OD) read-out; stronger effect = lower value;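 tested at 8 µM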.
A short description of test [2]: viability loss with induced miR-34 in A549 – imaging, A549 dox-inducible miR-34, nuclei and caspase counts, primary screen (AID 1347080;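 active = compounds whose cell count with miR-34 switched on is under 0.7 times the count with it off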). The following applies: A549 miR-34 inducible, Hoechst nuclei count, 48 h.
Test [3] in a line: galactose survival enhancers in mitochondrial complex I cybrids – cell-based, galactose medium, ATP luminescence, primary screen (AID 1645843;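 active = z-score of at least 1.8 in each of two replicates, scored against plate mean and spread of sample wells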;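 note: positive z means more ATP and so rescue of galactose-driven cybrid death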). The following applies: complex I mutant cybrid cells, 72 h, stronger effect = higher value.
A short description of test [4]: P. berghei load reduction in hepatocytes – cell-based, HepG2, luciferase luminescence, HepG2 viability, primary screen (AID 624349; in the data active = parasite load remaining mostly below about 12%, no sharp cut-off; inactive = mostly above about 10%;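 note: 100% = mean of DMSO negative control wells on the same plate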). The following applies: P. berghei liver stage in HepG2, luciferase luminescence, concentration not given here; parasite load remaining: stronger effect = lower value; viability: measured here: HepG2 viability without parasites.
In test [5] the test system is Aerobactin synthetase IucA (Klebsiella pneumoniae hvKP1). Briefly: IucA enzyme inhibition, primary screen, biochemical, Spectrum library (AID 1346200).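 Note: 100% = wells without compound and 0% = wells lacking enzyme.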 As to conditions: malachite green pyrophosphate, A620, at 8 µM, stronger effect = lower value.
[6] abbreviates: stronger effect = lower value, cell number ratio, induced over uninduced.
Setting [7] is: measured here: relative caspase fold change +Dox/-Dox.
[8] abbreviates: measured here: total cells with miR-34 induction, stronger effect = lower value.
The mark [9] stands for this setting: measured here: total cells without miR-34 induction.

Calls of active or inactive are those of the source. Unless noted, the rule behind the calls is not given here.

Usually remaining activity stands for the signal under treatment as a percentage of the control signal. As for `CC1=C(O)C(=O)[C@@H]2O[C@@H]2C1=O`, the remaining activity in test [1] was 113% (inactive). In addition, the fold change in test [2] (setting [6]) was 0.983 (inactive); in test [2] (setting [7]), 1. In addition, the cell count in test [2] (setting [8]) turned out to be 7990; in test [2] (setting [9]), 8130. For the same compound, in test [3], the z-score is 0.005 (inactive).

As to `O=C(CCCN1CCC2(CC1)C(=O)N(Cc1cccc(F)c1)CN2c1ccccc1)c1ccc(F)cc1`, the remaining activity in test [1] is 109% (inactive). The fold change in test [2] (setting [6]) was 1.27 (inactive); in test [2] (setting [7]) it was 1. For the same compound, the cell count in test [2] (setting [8]) is 1590; in test [2] (setting [9]), 1250. The z-score in test [3] is -1.2 (inactive).

Turning to `CCCN(C/C=C/I)C1CCc2ccc(O)cc2C1` (configuration not stated), in test [1], the remaining activity is 102% (inactive). Besides, the fold change in test [2] (setting [6]) is 0.904 (inactive); in test [2] (setting [7]) it was 0.638. For the same compound, the cell count is 8360 in test [2] (setting [8]) and 9250 in test [2] (setting [9]). Further, the z-score in test [3] is -0.23 (inactive).

For the compound `CC(=O)[C@H]1CC[C@H]2[C@@H]3CCC4C[C@](C)(O)CC[C@]4(C)[C@H]3CC[C@]12C` (some centres not stated), the remaining activity in test [1] is 103% (inactive). Also, the fold change is 0.92 (inactive) in test [2] (stronger effect = lower value) and 1.5 in test [2] (setting [7]). Besides, the cell count worked out at 8730 in test [2] (setting [8]) and 9490 in test [2] (setting [9]). Moreover, the z-score in test [3] is -0.285 (inactive).

As usually defined, the viability is a read-out of living cells in per cent, often relative to untreated cells. As for `O=C1NC(=O)c2c1c1c3ccccc3n3c1c1c2c2ccccc2n1C1CCC3O1`, in test [4], the parasite load remaining is 66.3% (inactive). Moreover, the viability in test [4] came to 60.2%. Further, the remaining activity in test [1] is 103% (inactive). Besides, the fold change in test [2] (setting [6]) was 1.12 (inactive); in test [2] (setting [7]), 1.11. The cell count in test [2] (setting [8]) turned out to be 5410; in test [2] (setting [9]), 4820. Further, in test [3], the z-score is -0.395 (inactive).

Turning to `Fc1ccc(C(OCCN2CCN(C/C=C/c3ccccc3)CC2)c2ccc(F)cc2)cc1`, the remaining activity in test [1] was 116% (inactive). The fold change in test [2] (setting [6]) was 0.843 (inactive); in test [2] (setting [7]) it was 1.03. For the same compound, the cell count in test [2] (setting [8]) is 2280; in test [2] (setting [9]) it was 2710. In addition, the z-score in test [3] is -1.23 (inactive).

Consider `Cc1ncc(CN2CC=C(c3ccccc3)CC2)c(N)n1`, for which the remaining activity in test [1] was 92.9% (inactive). The fold change in test [2] (setting [6]) was 0.973 (inactive); in test [2] (setting [7]), 1.21. In addition, the cell count is 8940 in test [2] (setting [8]) and 9190 in test [2] (setting [9]). Also, the z-score in test [3] was -0.505 (inactive).

As to `CC(C)CC(N)C1(c2ccc(Cl)cc2)CCC1` (configuration not stated), the remaining activity in test [1] is 120% (inactive). Further, the fold change in test [2] (stronger effect = lower value) was 1.01 (inactive); in test [2] (setting [7]) it was 1.15. Also, the cell count in test [2] (setting [8]) is 7820; in test [2] (setting [9]) it was 7770. Moreover, in test [3], the z-score is -0.615 (inactive).

Regarding `COC1CCC2NC(C(=O)c3ccccc3)CC2C1` (configuration not stated), in test [1], the remaining activity was 86.6% (inactive). The fold change is 1.14 (inactive) in test [2] (setting [6]) and 0.708 in test [2] (setting [7]). Besides, the cell count in test [2] (setting [8]) came out at 1500; in test [2] (setting [9]) it was 1320. In addition, in test [3], the z-score is 0.23 (inactive).

Take `Cc1[nH]cnc1CCN`: the remaining activity in test [1] was 109% (inactive). For the same compound, the fold change was 0.956 (inactive) in test [2] (setting [6]) and 1.94 in test [2] (setting [7]). In addition, the cell count was 10000 in test [2] (setting [8]) and 10500 in test [2] (setting [9]). For the same compound, the z-score in test [3] is 0.125 (inactive).

Regarding `Cc1cccc(Nc2ccccc2C(=O)O)c1C`, the activity remaining in test [5] is 111% (inactive).

Consider `OCCc1ccccc1`, for which the activity remaining in test [5] is 117% (inactive).

Turning to `O=C1C=CC2=C3c4cc(O)c(O)cc4C[C@@]3(O)COC2=C1`, the activity remaining in test [5] is 120% (inactive).

In the case of `CC(C)=CCCC(C)[C@@H]1CC[C@]2(C)C3=C(CC[C@@]12C)C1(C)CC[C@H](O)C(C)(C)C1CC3` (some centres not stated), in test [5], the activity remaining was 124% (inactive).

On to `CC1=C(/C=C/C(C)=C/C=C/C(C)=C/C=C/C=C(C)/C=C/C=C(C)/C=C/C2=C(C)CCCC2(C)C)C(C)(C)CCC1`, for which the activity remaining in test [5] is 123% (inactive).

The values above are taken from PubChem BioAssay.
